The results in this text go back to paper PMC4336329 (PLoS ONE, 2015).

The structures appear in SMILES notation. In all, about 310,000 compounds went through this assay and about 14,000 (4.5%) showed an effect of 50% or more. The effect is printed as a negative number. The sample holds strong results, similar compounds and a random draw of the others, so the mix is not that of the screen.
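Also: peak tail current of the secondary pulse compared with the same well before compound.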

human ether-à-go-go-related gene (hERG) potassium channel, sequence (Q12809 whole entry, looked up): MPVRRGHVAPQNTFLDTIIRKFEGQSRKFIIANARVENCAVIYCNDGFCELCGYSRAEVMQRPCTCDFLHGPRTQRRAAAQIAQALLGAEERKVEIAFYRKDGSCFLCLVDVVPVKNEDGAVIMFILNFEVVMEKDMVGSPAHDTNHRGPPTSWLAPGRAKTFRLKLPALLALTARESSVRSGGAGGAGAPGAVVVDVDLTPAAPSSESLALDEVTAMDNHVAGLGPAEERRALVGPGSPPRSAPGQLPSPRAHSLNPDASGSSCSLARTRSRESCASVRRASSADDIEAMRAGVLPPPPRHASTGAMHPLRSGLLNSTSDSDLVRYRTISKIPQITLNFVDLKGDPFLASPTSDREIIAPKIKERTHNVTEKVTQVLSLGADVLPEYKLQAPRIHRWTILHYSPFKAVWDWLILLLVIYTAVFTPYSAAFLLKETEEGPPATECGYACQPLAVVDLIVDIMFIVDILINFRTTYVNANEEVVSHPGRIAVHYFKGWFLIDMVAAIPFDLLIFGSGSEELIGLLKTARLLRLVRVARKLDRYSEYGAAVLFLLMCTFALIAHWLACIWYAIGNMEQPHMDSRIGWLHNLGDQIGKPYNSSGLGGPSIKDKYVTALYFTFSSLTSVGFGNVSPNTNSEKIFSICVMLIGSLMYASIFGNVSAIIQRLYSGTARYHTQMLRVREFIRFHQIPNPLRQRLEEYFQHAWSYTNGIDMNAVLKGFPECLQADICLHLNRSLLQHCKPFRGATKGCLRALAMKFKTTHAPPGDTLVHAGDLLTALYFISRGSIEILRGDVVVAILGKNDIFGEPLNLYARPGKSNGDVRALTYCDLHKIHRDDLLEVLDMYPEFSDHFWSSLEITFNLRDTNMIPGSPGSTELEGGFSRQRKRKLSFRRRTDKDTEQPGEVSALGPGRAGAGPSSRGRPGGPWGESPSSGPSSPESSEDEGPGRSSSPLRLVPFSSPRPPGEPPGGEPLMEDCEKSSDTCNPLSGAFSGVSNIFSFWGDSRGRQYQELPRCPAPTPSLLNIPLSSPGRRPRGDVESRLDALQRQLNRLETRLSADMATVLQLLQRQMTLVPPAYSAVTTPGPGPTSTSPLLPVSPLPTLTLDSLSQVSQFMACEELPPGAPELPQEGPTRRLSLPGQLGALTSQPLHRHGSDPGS

This assay addresses human ether-à-go-go-related gene (hERG) potassium channel (human, UniProt Q12809). Briefly: primary screen, population patch clamp on CHO cells stably expressing hERG; higher = less effect of the substance.
With `CC1(c2ccccc2)NC(=O)N(CC(=O)Nc2cc(S(=O)(=O)N3CCOCC3)ccc2Cl)C1=O` (centres unmarked), the “hERG current change (%, negative = inhibition) at 10uM” value is given as -7.82%.

Take `COc1ccc(OC)c2c1C(=O)c1ccccc1C2=O`: the “hERG current change (%, negative = inhibition) at 10uM” value is reported as -5.81%.

Consider `CCC/C(=N\NC(=O)c1cccc(C)c1)c1ccccc1`, for which the “hERG current change (%, negative = inhibition) at 10uM” value was 2.17%. As for `O=C(OCC(=O)c1c[nH]c2ccccc12)c1cc2ccccc2cc1O`, the figure is 1.38%. As for `CC1CC(C)CN(CCCOc2ccccc2[N+](=O)[O-])C1.O=C(O)C(=O)O` (centres unmarked), the figure is -35.5%. With `O=c1c2[nH]c3ccc(F)cc3c2ncn1CCN1CCOCC1`, the “hERG current change (%, negative = inhibition) at 10uM” value is listed as -41.1%. As to `COc1ccc(-n2nc(C(=O)NCC(=O)N3CCN(c4cccc(Cl)c4)CC3)c3ccccc3c2=O)c(OC)c1`, the “hERG current change (%, negative = inhibition) at 10uM” value is reported as -2.74%. As to `COc1cc(OC)c(NC(=O)CS(=O)(=O)Cc2nc(-c3ccc(C)cc3)oc2C)cc1Cl`, the “hERG current change (%, negative = inhibition) at 10uM” value is reported as 11.5%.

As to `CN(C)CCCN(C(=O)c1ccco1)c1nc2cc3c(cc2s1)OCO3.Cl`, the “hERG current change (%, negative = inhibition) at 10uM” value is recorded as -43.7%. As for `CC(C)OCCCn1c(=O)c2ccccc2n2c(CCC(=O)NC3CCN(Cc4ccccc4)CC3)nnc12`, the figure is -51.4%; as for `S=c1[nH]nc(-c2ccc(Cl)cc2)n1-c1cccnc1`, 23.5%.

For `O=C(CSc1nnc2ccc(-c3ccncc3)nn12)Nc1ccc(F)cc1`, the “hERG current change (%, negative = inhibition) at 10uM” value is recorded as -63.2%. Turning to `CCN(CC)c1nc(C)nc2c1sc(=S)n2C`, the “hERG current change (%, negative = inhibition) at 10uM” value is -1.82%.

Take `CCC(Sc1nc2n[nH]c(C)c2c(=N)n1-c1cc(Cl)ccc1C)C(=O)N1CCOCC1` (centres unmarked): the “hERG current change (%, negative = inhibition) at 10uM” value is reported as -0.58%. Turning to `Cc1ccc(NC(=O)C(C)Sc2nnc(C3CC3)n2C2CC2)cc1S(=O)(=O)N1CCOCC1` (centres unmarked), the “hERG current change (%, negative = inhibition) at 10uM” value was -51%. As for `CCOC(=O)N1CCN(S(=O)(=O)c2ccc(C)cc2)C1c1ccc(OC)cc1` (centres unmarked), the figure is -11.9%.

As to `N#Cc1cccc(NC(=O)CN2CCN(Cc3ccccc3)CC2)c1`, the “hERG current change (%, negative = inhibition) at 10uM” value is -65.1%. In the case of `CCN(CC)CCCNC(=O)CSc1nc2c(c(C(F)(F)F)n1)CCc1ccccc1-2` it was -52.2%; in that of `O=C1c2cccc3cc([N+](=O)[O-])cc(c23)C(=O)N1CC1CCCO1` (centres unmarked), -8.56%; in that of `Cc1oc(S(=O)(=O)N2CCCC2)cc1C(=O)Nc1ccccc1`, 7.38%. For `Cc1ccccc1N(CC(=O)NC1CCCC1)C(=O)CS(=O)CC(=O)Nc1ccc2c(c1)OCO2` (centres unmarked), the “hERG current change (%, negative = inhibition) at 10uM” value is on record as -8.74%. In the case of `Cc1c(N(C)C(=O)C23CC4CC(CC(C4)C2)C3)c(=O)n(-c2ccccc2)n1C` it was -1.09%; in that of `Cc1ccc(N2CC(C(=O)N3CCCCCC3)CC2=O)cc1` (centres unmarked), 11.5%; in that of `COc1ccc(C(CNC(=O)C(=O)Nc2ccc3c(c2)OCO3)N2CCN(C)CC2)cc1` (centres unmarked), -50.9%. For the compound `O=C(NCCCn1ccnc1)/C(=C/c1ccco1)NC(=O)c1cccs1`, the “hERG current change (%, negative = inhibition) at 10uM” value is recorded as -53.2%. As for `O=C(Cc1cccs1)Nc1nc(-c2ccc(F)cc2F)cs1`, the figure is -4.34%. In the case of `Cc1ccn2c(Nc3ccccc3)c(-c3ccccn3)nc2c1` it was -10.8%; in that of `COc1ccc(S(=O)(=O)Cc2ccc(C(=O)N3CCN(c4ccc(Cl)cc4)CC3)o2)cc1`, -55.5%. In the case of `CSc1nnc(C)c(/C=C/NOCc2cccc(F)c2)n1` it was 4.03%. As for `O=C(Nc1ccncc1)c1cccc(S(=O)(=O)N2CCCC2)c1`, the “hERG current change (%, negative = inhibition) at 10uM” value is listed as -60.7%.

For `CC1(C)CC(OC(=O)c2ccccc2)CC(C)(C)N1`, the “hERG current change (%, negative = inhibition) at 10uM” value is given as 9.14%. In the case of `Cc1ccc(CNCCCSc2nc(C)cc(C)n2)cc1.Cl`, the “hERG current change (%, negative = inhibition) at 10uM” value is -52.3%. Consider `Cc1n[nH]c(C)c1S(=O)(=O)N1CCCC(C(=O)NCC2COc3ccccc3O2)C1` (centres unmarked), for which the “hERG current change (%, negative = inhibition) at 10uM” value is reported as 0.365%.

Turning to `COc1ccccc1C(=O)NCCC(=O)N1CCCCCCC1`, the “hERG current change (%, negative = inhibition) at 10uM” value was 4.61%. As for `COc1ccc(NC(=O)CN(C2CCCCC2)S(C)(=O)=O)cc1Cl`, the figure is -18.4%; as for `Cc1ccc(-n2ncc3c(NCc4ccccn4)ncnc32)c(C)c1`, -7.46%. Regarding `CCN1CCN(c2ccc(NC(=O)c3cccnc3)cc2Cl)CC1`, the “hERG current change (%, negative = inhibition) at 10uM” value is -16.8%. For the compound `Cl.NCCOc1ccccc1OCCN`, the “hERG current change (%, negative = inhibition) at 10uM” value was 22.1%. As for `O=C(c1cccc(C(F)(F)F)c1)C1CCCN(Cc2ccc(OCCO)cc2)C1` (centres unmarked), the figure is -69.8%; as for `CC(NC(=O)CCn1nc(-c2ccc(Cl)cc2)ccc1=O)c1ccccc1` (centres unmarked), -60.6%.

For the compound `CS(=O)(=O)N(Cc1ccccc1)c1ccc(C(=O)Nc2cccnc2)cc1`, the “hERG current change (%, negative = inhibition) at 10uM” value is reported as -5.96%. As for `N/C(Cc1ccc([N+](=O)[O-])cc1)=N\OC(=O)c1ccc2ccccc2c1`, the figure is 2.02%.

For `Cn1cccc1C(=O)N/N=C/c1c(Cl)cccc1Cl`, the “hERG current change (%, negative = inhibition) at 10uM” value is listed as 3.26%. In the case of `O=C(c1ccc(COc2ccccc2Cl)o1)N1CCCC1` it was -23.6%. On to `COc1ccc(C2C(C(=O)OCC3CCCO3)=C(C)NC3=C2C(=O)CC(c2ccco2)C3)cc1O` (centres unmarked), for which the “hERG current change (%, negative = inhibition) at 10uM” value was 5.72%. In the case of `CCn1c(CC(=O)Nc2ccccc2F)nnc1SCC(=O)N1CCN(c2ccccc2)CC1` it was 1.15%; in that of `Cc1c(C)n(C)c2ccc(C(=O)NCCCN3CCOCC3)cc12`, 10.8%. In the case of `CN(CCCC(=O)Nc1ccc(OC(F)F)cc1)S(=O)(=O)c1ccc(F)cc1` it was -71.3%.

Take `CCN1C(=C(C#N)C#N)C=Cc2ccccc21`: the “hERG current change (%, negative = inhibition) at 10uM” value worked out at 15.8%. Consider `CCOc1cccc2sc(N(CCCN(C)C)C(=O)c3ccc(S(=O)(=O)N(C)Cc4ccccc4)cc3)nc12.Cl`, for which the “hERG current change (%, negative = inhibition) at 10uM” value is -40.4%.

Regarding `ONC(=Nc1ccccc1Cl)c1ccccc1Cl`, the “hERG current change (%, negative = inhibition) at 10uM” value is -14%. As for `COc1ccccc1C(=O)Nc1cc(Cl)ccc1-n1cncn1`, the figure is 0.114%; as for `O=C(COC(=O)c1ccc(O)cc1O)NNC(=O)c1cccs1`, 6.45%. As for `O=C(N/N=C/c1ccccn1)C1CC1`, the figure is -69.4%; as for `O=C(CSc1nnc(-c2cccnc2)n1-c1ccccc1)Nc1ccccn1`, -41%. In the case of `COc1ccc([N+](=O)[O-])cc1NC(=O)COC(=O)Cc1cc(OC)c(OC)c(OC)c1` it was -17.8%; in that of `CCCc1nc(SCC(=O)c2ccccc2)c2c(=O)n(C)c(=O)n(C)c2n1`, -23.5%; in that of `O=C(Nc1ccc(Cl)cc1C(=O)N1CCCC1)c1cccc([N+](=O)[O-])c1`, -12%. As for `Cc1ccc(S(=O)(=O)c2c(C)cc(C)[nH]c2=O)cc1`, the “hERG current change (%, negative = inhibition) at 10uM” value is listed as 20.3%. As for `CCOC(=O)/C(C#N)=C/N1CCOCC1`, the figure is -1.97%; as for `Cc1cc(=O)oc2cc(OCC(=O)NC3CCCCC3)ccc12`, -60.7%; as for `Cc1c(NC(=O)CSc2nnnn2-c2ccc(F)cc2)c(=O)n(-c2ccccc2)n1C`, -2.74%. As for `CC(C)C(NC(=O)C1CCCCC1)C(=O)Nc1ccc2c(c1)OCCO2` (centres unmarked), the “hERG current change (%, negative = inhibition) at 10uM” value is recorded as -1.07%. As for `CCOC(=O)C(Cc1c(F)cccc1F)(NC(C)=O)C(=O)OCC`, the figure is 8.41%; as for `COC(=O)c1cccc(NS(C)(=O)=O)c1`, 12.9%; as for `Cn1cc(C(=O)OCC(=O)Nc2ccccc2)c2ccccc21`, -8.39%. As for `CC1CCC(NC(=O)C2CCN(c3c4c(nc5ncnn35)CCC4)CC2)CC1` (centres unmarked), the figure is -19.3%; as for `CCCCNC(=O)C1CCN(Cc2ccccn2)CC1`, 12%. As for `CCN(CC)CCOC(=O)c1ccc(NC(=S)NC(=O)/C=C/c2ccco2)cc1`, the figure is -0.561%. With `COc1ccc(CCNC(=O)c2cc3sccc3n2C)cc1OC`, the “hERG current change (%, negative = inhibition) at 10uM” value is on record as -6.67%. Regarding `Cc1ccc(NC(=O)CCNC(=O)c2ccc(Cl)cc2)cc1F`, the “hERG current change (%, negative = inhibition) at 10uM” value is given as 9.19%. In the case of `O=C(NC1CCCCC1)Oc1ccccc1` it was 17.2%; in that of `C/C(=N\NC(=O)c1ccc([N+](=O)[O-])cc1)c1cccc([N+](=O)[O-])c1`, 5.82%. In the case of `O=C(NCc1cccc(Cl)c1)c1cccc(S(=O)(=O)N2CCCCC2)c1` it was 7.08%. For the compound `Cc1csc(SCC(=O)NC23CC4CC(CC(C4)C2)C3)n1`, the “hERG current change (%, negative = inhibition) at 10uM” value is reported as -20.5%.

Turning to `Cc1ccc(S(=O)(=O)N(CC(O)CN2CCOCC2)c2cc(Cl)ccc2Cl)cc1.Cl` (centres unmarked), the “hERG current change (%, negative = inhibition) at 10uM” value turned out to be -31.9%.

In the case of `Nc1c(C(=O)NC2CCCC2)c2nc3ccccc3nc2n1CC1CCCO1` (centres unmarked), the “hERG current change (%, negative = inhibition) at 10uM” value is -4.67%.

`CN(C)S(=O)(=O)Nc1cccc(Br)c1`: the “hERG current change (%, negative = inhibition) at 10uM” value was -14.2%. As to `CCc1ccc(NC(=O)CN2CCc3ccccc3C2)cc1`, the “hERG current change (%, negative = inhibition) at 10uM” value is -34.2%. As for `O=C(CN1CCOCC1)Nc1cccc(C(=O)Nc2cccc(C(F)(F)F)c2)c1`, the figure is -40.1%. Regarding `CCCCNC(=O)Nc1nnc(-c2ccc(OCC)cc2)o1`, the “hERG current change (%, negative = inhibition) at 10uM” value was 10.1%.

As for `OCCC1CN(Cc2ccc3nsnc3c2)CCN1CCc1ccccc1` (centres unmarked), the “hERG current change (%, negative = inhibition) at 10uM” value is given as -82.2%. For the compound `CC(C)(C)C(=O)c1cn(Cc2ccccc2)c2ccccc12`, the “hERG current change (%, negative = inhibition) at 10uM” value was -4.12%. In the case of `Cc1ccc(/C=C/C2=NN(Cc3ccccc3Cl)C(=O)CC2)cc1` it was -4.44%; in that of `Brc1cccc(CNCc2cccs2)c1`, -10.2%.

For `O=C(CCc1ccc(F)c(F)c1)NC1CCCN(Cc2ccc(Cl)cc2)C1` (centres unmarked), the “hERG current change (%, negative = inhibition) at 10uM” value is reported as -66%.
